Assay results: the supplement of paper PMC6555819

What was measured:
Assay in all cases: PBM binding z-score (relative to random genomic background probes); higher = stronger binding; sequences stand for … in GC…GCGATTGACAGCGTAGAATGAAGG
[1] = system: RARg homodimer (NR concentration 270 nM)
Summary of the method: (§1)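 Ligand-free nuclear receptor dimers were applied to custom Agilent 4×180K protein-binding microarrays whose double-stranded probes carried direct-repeat seeds, single-nucleotide variants, half-site ablations and random human genomic background sequences in 34-nt variable regions. Incubation lasted 1 h. Binding z-scores were computed against the random background probes from regression-normalized fluorescence.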

[2] = system: RXRa DBDmut IVT, anti-RXR (DBD mutation: RXRa K156A/R161A, NR concentration 90 nM)
Summary of the method: as §1

[3] = system: THRa homodimer (NR concentration 90 nM)
Summary of the method: as §1

[4] = system: VDR homodimer (NR concentration 270 nM)
Summary of the method: as §1

[5] = system: THRa:RXRa (NR concentration 90 nM, RXRa partner concentration 90 nM)
Summary of the method: as §1

## CGTCCAAGGTCAAAGGTCATTGAAGAGATGACGG
[1]
  PBM binding z-score: 8.52
[2]
  PBM binding z-score: 4.24
[3]
  PBM binding z-score: 3.04
[4]
  PBM binding z-score: 5.06

## CAAACAAGGTCACCGGAAGGTCAAAGTCCGCATG
[1]
  PBM binding z-score: 8.72
[2]
  PBM binding z-score: 4.24
[3]
  PBM binding z-score: 4.44
[4]
  PBM binding z-score: 5.94

## TATACGGGGTCAAAGGCCAGAGTACGAATGTCGA
[1]
  PBM binding z-score: 6.78
[2]
  PBM binding z-score: 4.48
[5]
  PBM binding z-score: 4.43
[3]
  PBM binding z-score: 1.72
[4]
  PBM binding z-score: 5.21

## CAAACGAGGTCACAGAGGTCAAAGTCCGTGCGTA
[1]
  PBM binding z-score: 9.3
[2]
  PBM binding z-score: 4.98
[3]
  PBM binding z-score: 5.02
[4]
  PBM binding z-score: 10.5

## CAAACAAGGTCAAAGGTCAAAGTCGAGCCAACCA
[1]
  PBM binding z-score: 8.75
[2]
  PBM binding z-score: 4.5
[3]
  PBM binding z-score: 2.79
[4]
  PBM binding z-score: 5.62

## CAAACAAGGTCACAGAGGTCAAAGTCCGTGCGTA
[1]
  PBM binding z-score: 9.05
[2]
  PBM binding z-score: 4.67
[5]
  PBM binding z-score: 5.03
[3]
  PBM binding z-score: 4.36
[4]
  PBM binding z-score: 9.97

## CGTCAAAGGTCAAGGTCAGTGAAAGAGACTCGAA
[1]
  PBM binding z-score: 9.35
[2]
  PBM binding z-score: 3.45
[5]
  PBM binding z-score: 4.33
[3]
  PBM binding z-score: 2.28
[4]
  PBM binding z-score: 3.23

## GCTTAGGGGTCAAAGGTTATAGCATGAATAGAAT
[1]
  PBM binding z-score: 7.06
[2]
  PBM binding z-score: 4.82
[5]
  PBM binding z-score: 4.68
[3]
  PBM binding z-score: 0.683
[4]
  PBM binding z-score: 4.44

## ATCGAAAGGTCAAGGTGAGTATAGAGAAAGGGAA
[1]
  PBM binding z-score: 8.56
[2]
  PBM binding z-score: 2.66
[5]
  PBM binding z-score: 4.3
[3]
  PBM binding z-score: 1.8
[4]
  PBM binding z-score: 1.84

## CCTGCTAGGTCAAAGGTCAGCTAAAGCAGCTCGC
[1]
  PBM binding z-score: 7.57
[2]
  PBM binding z-score: 2.83
[5]
  PBM binding z-score: 4.6
[3]
  PBM binding z-score: 1.41
[4]
  PBM binding z-score: 1.75

## CTCGAAAGGTCATGCTCAGGTGAGTATACCAAAC
[1]
  PBM binding z-score: 8.47
[2]
  PBM binding z-score: 3.44
[5]
  PBM binding z-score: 4.72
[3]
  PBM binding z-score: 1.61
[4]
  PBM binding z-score: 2.44

## GCTTACGGGTCAAAGGTCATAGCATGAATAGAAT
[1]
  PBM binding z-score: 7.46
[2]
  PBM binding z-score: 3.56
[3]
  PBM binding z-score: 1.04
[4]
  PBM binding z-score: 3.19

## TCTAGTAGGTCAAAGGTCACACACTCGAAATGCG
[1]
  PBM binding z-score: 7.76
[2]
  PBM binding z-score: 2.77
[5]
  PBM binding z-score: 4.73
[3]
  PBM binding z-score: 2.3
[4]
  PBM binding z-score: 3.32

## TCTAGTCGGTCAAAGGTCACACACTCGAAATGCG
[1]
  PBM binding z-score: 7.3
[2]
  PBM binding z-score: 1.78
[5]
  PBM binding z-score: 4.13
[3]
  PBM binding z-score: 2.24
[4]
  PBM binding z-score: 2.75

## CGTCAAAGGTCAATGCTAGGTCAGTGAAAGCATT
[1]
  PBM binding z-score: 8.73
[2]
  PBM binding z-score: 3.76
[5]
  PBM binding z-score: 4.77
[3]
  PBM binding z-score: 1.42
[4]
  PBM binding z-score: 2.5

## CAAACGAGGTCACCGGAAGGTCAAAGTCCGCATG
[1]
  PBM binding z-score: 8.7
[2]
  PBM binding z-score: 4.24
[3]
  PBM binding z-score: 4.61
[4]
  PBM binding z-score: 6

## CCTTAGGGGTCACTGACAGGTTATAGCATTTGGA
[1]
  PBM binding z-score: 7.67
[2]
  PBM binding z-score: 4.43
[5]
  PBM binding z-score: 4.27
[3]
  PBM binding z-score: 0.822
[4]
  PBM binding z-score: 3.55

## CGTCAAAGGTCAAGGTAACGTAACAGAAAGCAGC
[1]
  PBM binding z-score: 8.73
[2]
  PBM binding z-score: 3.48
[5]
  PBM binding z-score: 4.25
[3]
  PBM binding z-score: 1.83
[4]
  PBM binding z-score: 1.62

## CGTCCAAGGTCAAAGGTCAATGAAGAGATGACGG
[1]
  PBM binding z-score: 8.5
[2]
  PBM binding z-score: 3.93
[3]
  PBM binding z-score: 2.5
[4]
  PBM binding z-score: 3.6

## ATCGAAAGGTCAACGAGGTGAGTATACACCGTTT
[1]
  PBM binding z-score: 8.92
[2]
  PBM binding z-score: 3.23
[5]
  PBM binding z-score: 4.42
[3]
  PBM binding z-score: 1.96
[4]
  PBM binding z-score: 3.29

## CCTTACGGGTCACGAGGTCATAGCACGACGAGCG
[1]
  PBM binding z-score: 6.74
[2]
  PBM binding z-score: 3.05
[5]
  PBM binding z-score: 4.58
[3]
  PBM binding z-score: 3.43
[4]
  PBM binding z-score: 4.83

## CAAAATAGGTCACCGGAAGGTCAAAGTCCGCATG
[1]
  PBM binding z-score: 8.46
[2]
  PBM binding z-score: 2.03
[5]
  PBM binding z-score: 4.65
[3]
  PBM binding z-score: 1.82
[4]
  PBM binding z-score: 3.41

## AGTCAAAGGTCATCTAGGTAACGTAAGATATGCT
[1]
  PBM binding z-score: 7.77
[2]
  PBM binding z-score: 3.31
[5]
  PBM binding z-score: 4.7
[3]
  PBM binding z-score: 1.42
[4]
  PBM binding z-score: 2.52

## TCTCGGAGGTCACGAAAGGTCAGAGCTCGACATC
[1]
  PBM binding z-score: 9.26
[2]
  PBM binding z-score: 3.38
[3]
  PBM binding z-score: 2.36
[4]
  PBM binding z-score: 3.58

## CGTCCGAGGTCAAGGTCAGTGAAAGAGACTCGAA
[1]
  PBM binding z-score: 7.79
[2]
  PBM binding z-score: 4.19
[5]
  PBM binding z-score: 4.37
[3]
  PBM binding z-score: 3.97
[4]
  PBM binding z-score: 4.69

## AGAACGAGGTCACGCTGAGTTGATAGCAGAGTAG
[1]
  PBM binding z-score: 7.61
[2]
  PBM binding z-score: 4.36
[5]
  PBM binding z-score: 4.37
[3]
  PBM binding z-score: 3.59
[4]
  PBM binding z-score: 5.15

## CAAACGAGGTCAAGAGGTCAAAGTCCGCTTCCCG
[1]
  PBM binding z-score: 8.65
[2]
  PBM binding z-score: 4.19
[3]
  PBM binding z-score: 4.11
[4]
  PBM binding z-score: 6.32

## CGTCAAAGGTCATAGGAGGTCAGTGAAGACAGAT
[1]
  PBM binding z-score: 8.6
[2]
  PBM binding z-score: 3.88
[3]
  PBM binding z-score: 1.85
[4]
  PBM binding z-score: 3.84

## CCTTAGGGGTCACTCCAGGTTATAGCATCGGAGT
[1]
  PBM binding z-score: 7.07
[2]
  PBM binding z-score: 4.21
[3]
  PBM binding z-score: 0.963
[4]
  PBM binding z-score: 4.35

## CAAACGAGGTCAAAGGTCAAAGTCGAGCCAACCA
[1]
  PBM binding z-score: 8.66
[2]
  PBM binding z-score: 4.97
[3]
  PBM binding z-score: 3.26
[4]
  PBM binding z-score: 6.2

## TGTCAAAGTTCAAAGGTCACGTAAGTATCCACAC
[1]
  PBM binding z-score: 9.03
[2]
  PBM binding z-score: 4.57
[3]
  PBM binding z-score: 1.88
[4]
  PBM binding z-score: 5.69

## CGTCAAAGGTCAACTAAGGTAACGTAAAGCACGC
[1]
  PBM binding z-score: 9.23
[2]
  PBM binding z-score: 3.52
[5]
  PBM binding z-score: 5.48
[3]
  PBM binding z-score: 2.46
[4]
  PBM binding z-score: 2.23

## TATACAGGGTCAAAGGTCAGAGTACGAATGTCGA
[1]
  PBM binding z-score: 7.28
[2]
  PBM binding z-score: 3.34
[3]
  PBM binding z-score: 1.79
[4]
  PBM binding z-score: 4.33

## ACTCGGAGGTCAAAGGTCAGAGCTACGCCAGTGA
[1]
  PBM binding z-score: 8.15
[2]
  PBM binding z-score: 3.82
[3]
  PBM binding z-score: 1.5
[4]
  PBM binding z-score: 3.99

## CAAACGAGGTCAAGGTCAAAGTCGGTTTGTGCCA
[1]
  PBM binding z-score: 8.18
[2]
  PBM binding z-score: 4.52
[3]
  PBM binding z-score: 4.79
[4]
  PBM binding z-score: 6.15

## TCTAGTGGGTCAAAGGTCACACACTCGAAATGCG
[1]
  PBM binding z-score: 7.49
[2]
  PBM binding z-score: 2.07
[5]
  PBM binding z-score: 4.61
[3]
  PBM binding z-score: 1.7
[4]
  PBM binding z-score: 2.84

## CCTTAAGGGTCACGAGGTTATAGCACGACGAGCG
[1]
  PBM binding z-score: 7.23
[2]
  PBM binding z-score: 3.17
[5]
  PBM binding z-score: 4.24
[3]
  PBM binding z-score: 1.24
[4]
  PBM binding z-score: 2.91

## TGTCAAAGGTCAAAGGTAACGTAAGTATCCACAC
[1]
  PBM binding z-score: 8.8
[2]
  PBM binding z-score: 3.15
[5]
  PBM binding z-score: 4.47
[3]
  PBM binding z-score: 0.695
[4]
  PBM binding z-score: 2.81

## ACTTAGGGGTCAACGAGGTTATAGCACGCGTATA
[1]
  PBM binding z-score: 7.64
[2]
  PBM binding z-score: 4.82
[3]
  PBM binding z-score: 1.8
[4]
  PBM binding z-score: 6.45
